# Results filed as inconclusive are left out. A structure can be active in one record and inactive in another. Activity calls are given as the source filed them. The call rests on the fitted dose curve; in most records, active means well fitted cell-killing curve with a large enough effect; inconclusive means small, poorly fitted or top-dose-only effect; inactive means flat fitted curve, though single readings scatter.
# Test: Quantitative highthroughput screen to assess conditional lethalithy of NOMO1 cells grown in RPMI1640 with untreated serum (RPMI+s) (AID 1963876);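 further: 100% = DMSO wells and 0% = empty wells without cells; nearly all actives have a fitted effect of over 35% in size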
# Conditions: NOMO1 AML cells in RPMI+serum, CellTiter-Glo viability, 48 h; series mostly up to 45.8 µM; viability: at the top concentration
# Summary of the method: (§1)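 Each medium arm—HPLM with 10% dialyzed FBS, or RPMI1640 with 5 mM glucose and 10% untreated or dialyzed FBS—was screened against an 11-point, 3-fold compound titration for 48 h at 37 °C, with CellTiter-Glo luminescence as endpoint.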
row,SMILES,viability
1,COC(=O)N[C@H](C(=O)N1CCC[C@@H]1c1ncc(-c2ccc(-c3ccc(-c4cnc([C@@H]5CCCN5C(=O)[C@@H](NC(=O)OC)C(C)C)[nH]4)cc3)cc2)[nH]1)C(C)C,95% (inactive)
2,CC(C)=CCCC(C)=CCCC(C)=CCCC(C)=CCCC(C)=CCCC(C)=CCCC(C)=CCCC(C)=CCCC(C)=CCO,94.5% (inactive)
3,OCC(O)C(O)C(O)CO (configuration not stated),99% (inactive)
4,COC(=O)C1=CO[C@@H](O)[C@@H]2C(CO)=CC[C@@H]12,86.4% (inactive)
5,CC[C@H]1OC(=O)[C@H](C)[C@@H](O[C@H]2C[C@@](C)(OC)[C@@H](O)[C@H](C)O2)[C@H](C)[C@@H](O[C@@H]2O[C@H](C)C[C@H](N(C)C)[C@@H]2O)[C@](C)(O)C[C@@H](C)CN(C)[C@H](C)[C@@H](O)[C@]1(C)O,88.2% (inactive)
6,C[C@@H]1CC=CC=CC=CC=C[C@@H](O[C@@H]2O[C@H](C)[C@@H](O)[C@H](N)[C@H]2O)C[C@@H]2O[C@](O)(C[C@@H](O)C[C@@H]3O[C@@H]3C=CC(=O)O1)C[C@H](O)[C@@H]2C(=O)O,108% (inactive)
7,O=c1ccc2ccc(O)c(O)c2o1,94.6% (inactive)

# Test: Quantitative highthroughput screen to assess conditional lethalithy of NOMO1 cells grown in RPMI1640 with dialyzed fetal bovine serum (RPMI+ds) (AID 1963877); further: nearly all actives have a fitted effect of over 30% in size; further: potency means the concentration at half of the fitted maximal effect;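 on viability: 100% = DMSO control wells and 0% = empty wells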
# Conditions: NOMO1 in RPMI+dialyzed FBS viability, ATP luminescence, 48 h; series mostly up to 45.8 µM; viability: at the top concentration
# Summary of the method: as §1
SMILES,viability,Potency
COc1cccc(N(C)C(=S)Oc2ccc3c(c2)CCCC3)n1,106% (inactive),–
CCCCC(C=O)NC(=O)C(CC(C)C)NC(=O)OCc1ccccc1 (configuration not stated),91.3% (inactive),–
Fc1ccc(C(c2ccc(F)cc2)N2CCN(CC=Cc3ccccc3)CC2)cc1,109% (inactive),–
Cc1nn(C)c2c1C(c1ccc(C(F)(F)F)cc1)C(C#N)=C(N)O2 (configuration not stated),92.7% (inactive),–
CCCCCCCCCCCCCCCC(=O)OC[C@@H](NC(=O)C(Cl)Cl)[C@H](O)c1ccc([N+](=O)[O-])cc1,114% (inactive),–
COc1cc(C=CC(=O)CC(=O)C=Cc2ccc(O)c(OC)c2)ccc1O,–,42.9 µM (active)
CC(=O)N1CCN(c2ccc(OC[C@H]3CO[C@](Cn4ccnc4)(c4ccc(Cl)cc4Cl)O3)cc2)CC1,88.5% (inactive),–
Cc1c(-c2cccc3c(CCCOc4cccc5ccccc45)c(C(=O)O)n(Cc4cccnc4)c23)c(COc2ccc(N3CCN([S+](=O)([O-])N(C)C)CC3)cc2)nn1C,95% (inactive),–
C[C@]12C=CC(=O)N[C@@H]1CC[C@H]1[C@H]3CC[C@@H](C(=O)Nc4cc(C(F)(F)F)ccc4C(F)(F)F)[C@@]3(C)CC[C@@H]12,94.8% (inactive),–
CCC=CC[C@H]1C(=O)CC[C@@H]1CC(=O)OC,97.4% (inactive),–
CS[C@H]1SC[C@@H]2C(=O)N(C)[C@H](C(C)C)C(=O)OC[C@H](NC(=O)c3cnc4ccccc4n3)C(=O)N[C@H](C)C(=O)N(C)[C@@H]1C(=O)N(C)[C@H](C(C)C)C(=O)OC[C@H](NC(=O)c1cnc3ccccc3n1)C(=O)N[C@H](C)C(=O)N2C,–,0.0209 µM (active)
O=C(C=CC#Cc1cccc(NS(=O)(=O)c2ccccc2)c1)NO,–,3.32 µM (active)
CC(C)CN(C[C@H](O)[C@H](Cc1ccccc1)NC(=O)O[C@H]1CCOC1)S(=O)(=O)c1ccc(N)cc1,99.7% (inactive),–
C[C@@H]1[C@H](C)CC[C@]2(C(=O)O)CC[C@]3(C)C(=CC[C@@H]4[C@@]5(C)C[C@@H](O)[C@H](O)[C@@](C)(CO)[C@H]5CC[C@]43C)[C@@H]12,96% (inactive),–
O=C(C=Cc1c(C(=O)O)[nH]c2cc(Cl)cc(Cl)c12)Nc1ccccc1,92.3% (inactive),–
CC1CC2C3CCC4=CC(=O)C=C[C@]4(C)[C@@]3(F)[C@@H](O)C[C@]2(C)[C@@]1(O)C(=O)CO (some centres not stated),101% (inactive),–
Nc1ncnc2c1ncn2[C@@H]1O[C@H](CO)C[C@@H]1O,104% (inactive),–
Cc1ccc([C@@H]2O[C@H](CO)[C@@H](O)[C@H](O)[C@@H]2O)cc1Cc1ccc(-c2ccc(F)cc2)s1,77.6% (inactive),–
CC1(C)O[C@@H]2C[C@@H]3[C@H]4C[C@@H](F)C5=CC(=O)C=C[C@]5(C)[C@@]4(F)[C@@H](O)C[C@]3(C)[C@]2(C(=O)CO)O1,91.6% (inactive),–
CCC(=O)OCC(=O)[C@@]1(OC(=O)CC)[C@@H](C)C[C@@H]2[C@H]3CCC4=CC(=O)C=C[C@]4(C)[C@@]3(F)[C@@H](O)C[C@@]21C,–,5.9 µM (active)

SMILES,viability,Potency
CCN(CC)CCNC(=O)c1c(C)[nH]c(C=C2C(=O)Nc3ccc(F)cc32)c1C,–,0.303 µM (active)
CCC(=C(CC)c1ccc(O)cc1)c1ccc(O)cc1,83.5% (inactive),–
CC(C)c1onc(-c2c(Cl)cccc2Cl)c1COc1ccc(C=Cc2cccc(C(=O)O)c2)c(Cl)c1,93.9% (inactive),–
O=C(NNC(=O)c1ccc(CNS(=O)(=O)c2ccc(F)c(Cl)c2)cc1)c1ccccc1,115% (inactive),–
CNC[C@@H](O)[C@@H](O)[C@H](O)[C@H](O)CO,87.3% (inactive),–
C[C@H]1C[C@@H]2[C@@H]([C@@H](O)C[C@@]3(C)[C@H]2CC[C@]3(O)C(=O)CO)[C@@]2(C)C=CC(=O)C=C12,96.6% (inactive),–
CO[C@H]1/C=C\O[C@@]2(C)Oc3c(C)c(O)c4c(O)c(c(C=NN5CCN(C6CCCC6)CC5)c(O)c4c3C2=O)NC(=O)C(C)=CC=C[C@H](C)[C@H](O)[C@@H](C)[C@@H](O)[C@@H](C)[C@H](OC(C)=O)[C@H]1C,–,2.64 µM (active)
CC(C=CC1=C(C)CCCC1(C)C)=CC=CC(C)=CC(=O)O,–,833 nM (active) and inactive
C[C@H](CCC(=O)O)[C@H]1CC[C@H]2[C@H]3[C@@H](CC[C@]12C)[C@@]1(C)CC[C@@H](O)C[C@H]1C[C@@H]3O,90.5% (inactive),–
CCCCCCCc1ccc(CCc2cccc(O)c2C(=O)O)cc1,87.3% (inactive),–
Cc1cccc(C#Cc2ccccc2)n1,97.3% (inactive),–
C[C@H]1[C@H](NC(=O)C(=NOC(C)(C)C(=O)O)c2csc(N)n2)C(=O)N1S(=O)(=O)O,97.1% (inactive),–
CC[C@]1(O)C[C@@H]2CN(CCc3c([nH]c4ccccc34)[C@@](C(=O)OC)(c3cc4c(cc3OC)N(C=O)[C@@H]3C45CCN4CC=C[C@](CC)([C@H]45)[C@@H](OC(C)=O)[C@]3(O)C(=O)OC)C2)C1 (some centres not stated),96.1% (inactive),–
COC(=O)N[C@H](C(=O)N1CCC[C@@H]1c1ncc(-c2ccc(-c3ccc(-c4cnc([C@@H]5CCCN5C(=O)[C@@H](NC(=O)OC)C(C)C)[nH]4)cc3)cc2)[nH]1)C(C)C,90.4% (inactive),–
CC(C)=CCCC(C)=CCCC(C)=CCCC(C)=CCCC(C)=CCCC(C)=CCCC(C)=CCCC(C)=CCCC(C)=CCO,95.1% (inactive),–
OCC(O)C(O)C(O)CO (configuration not stated),113% (inactive),–
COC(=O)C1=CO[C@@H](O)[C@@H]2C(CO)=CC[C@@H]12,89.9% (inactive),–
CC[C@H]1OC(=O)[C@H](C)[C@@H](O[C@H]2C[C@@](C)(OC)[C@@H](O)[C@H](C)O2)[C@H](C)[C@@H](O[C@@H]2O[C@H](C)C[C@H](N(C)C)[C@@H]2O)[C@](C)(O)C[C@@H](C)CN(C)[C@H](C)[C@@H](O)[C@]1(C)O,86.9% (inactive),–
C[C@@H]1CC=CC=CC=CC=C[C@@H](O[C@@H]2O[C@H](C)[C@@H](O)[C@H](N)[C@H]2O)C[C@@H]2O[C@](O)(C[C@@H](O)C[C@@H]3O[C@@H]3C=CC(=O)O1)C[C@H](O)[C@@H]2C(=O)O,103% (inactive),–
O=c1ccc2ccc(O)c(O)c2o1,99% (inactive),–
